# In the supplement of paper PMC5407854, “Inhibitor of ppGalNAc-T3-mediated O-glycosylation blocks cancer cell invasiveness and lowers FGF23 levels” (eLife, 2017):
# The full ranking holds about 1,700 compounds; the median of “T2 sensor activation Q score (MG/GFP ratio z-score vs DMSO controls)” is about 0.3, and the highest 2% start at about 1.9. The list comes from a sample in which the highest values are over-represented; it also holds similar structures and randomly drawn compounds.
# Test system: ppGalNAc-T2 sensor
# Assay: T2 sensor activation Q score (MG/GFP ratio z-score vs DMSO controls) (SD units); higher = more sensor activation (inhibition of ppGalNAc-T2 glycosylation)
# Conditions: HEK293 sensor cells; 10 µM; 6 h
# Experimental: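 Cells were treated with compound at 10 uM for 6 h, then MG/GFP ratio was read by flow cytometry (10,000 cells per well, duplicate wells). Q = (R - R_neg)/SD_neg relative to DMSO vehicle controls; the signal rises when the glycosyltransferase is inhibited.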
row,Compound,T2 sensor activation Q score
1,Nc1ccn(C2OC(CCl)C(O)C2O)c(=O)n1 (configuration not stated),-0.65
2,Cc1ccc(Cl)cc1NC(=O)c1cc2ccccc2cc1O,-0.35
3,CSc1ncc2[nH]c(C(O)c3ccccc3)nc2n1 (configuration not stated),-0.45
4,CC(C)(C)CC(C)(C)N1CNC(=S)NC1,0.45
5,COc1ccc2c(c1)CCCN2C(N)=Nc1ccc(Cl)cc1,1.25
6,CCSc1nc(O)cc(=O)[nH]1,-0.9
7,COc1cnc(SC)nc1Nc1ccc(C#N)cc1,1.65
8,Nc1nc(SCc2ccccn2)c2ncn(C3OC(CO)C(O)C3O)c2n1 (configuration not stated),-0.15
9,CN(C)c1ccc2c(c1)Sc1cc(N(C)C)ccc1N2C(=O)c1ccccc1,2.55
10,S=c1nc[nH]c2c1ncn2C1CCCC1,1.4
11,COC(=O)c1c(-c2ccccc2)[nH]c(-c2nccc3ccccc23)c1C(=O)OC,-0.35
12,CCCc1nc2c([nH]1)c(=O)n(C)c(=O)n2C,1.8
13,Cc1nc(SCC(=O)O)n[nH]1,-1.55
14,O=C(O)c1cc(O)ccc1N=Nc1ccccc1,1.55
15,NC(=S)N/N=C\c1cc(-c2cccc(N)c2)ccn1,0
16,CN1CCC=C(C(=O)N2c3ccccc3Sc3ccc(Cl)cc32)C1,0.25
17,Cc1c(Cl)cccc1NC(=O)CC1Sc2ccccc2NC1=O (configuration not stated),2
18,Cc1nc(N)nc(Nc2ccc(C#N)cc2)c1Br,2.35
19,CC(=O)NC1=C/C(=C\[N+](=O)[O-])C=C1O,-0.65
20,Cn1c2c(sc1=O)CCC2,-0.4
21,O=C(c1ccccc1)c1ccccc1C(=O)c1ccccc1,0.65
22,C[C@]12CC[C@H](O)CC1=CC[C@@H]1[C@@H]2CC[C@]2(C)c3[nH]ncc3C[C@@H]12,0.2
23,Nc1cc(N)nc(CS)n1,1.45
24,COc1ccc2c(c1)CCN1C2CCN2C(=O)CCC21 (configuration not stated),0.9

row,Compound,T2 sensor activation Q score
1,Oc1ccc2ccccc2c1N=Nc1ccc(F)cc1,0.05
2,CN1C(=C=Cc2cc(I)c(O)c(I)c2)C(C)(C)c2ccccc21,3.65
3,O=C1C2C3C=CC(CC3)C2S(=O)(=O)C2C3C=CC(CC3)C12 (configuration not stated),1.8
4,CCOCc1cc(=O)[nH]c(SC)n1,-0.05
5,C(=N\Nc1nnn(Cc2ccccc2)n1)/c1ccccc1,0.5
6,CCN(CC)CCN1c2ccccc2Sc2ccc3ccccc3c21,-0.8
7,Nc1ccc(C(=O)Nc2cccc(N)c2)cc1,-0.5
8,COc1ccc(C(=S)N2CCN(c3ccccc3C)CC2)cc1,-0.85
9,O=C(O)/C=C/C(=O)N1Cc2cc3ccccc3nc2C1,-0.3
10,C/C=C1\NC(=O)[C@H]2CSSCC/C=C/[C@H](CC(=O)N[C@H](C(C)C)C(=O)N2)OC(=O)[C@H](C(C)C)NC1=O,3
11,CCOC(=O)/C=C/c1nc(C(=O)OCC)c(C)c(=O)[nH]1,-0.1
12,CC(=O)[C@H]1CC[C@H]2[C@@H]3CCC4=CC(=O)C=C[C@]4(C)[C@H]3C(=O)C[C@]12C,1.65
13,Cc1ccc(NC(=O)NNC(=O)CSC2CCc3ccccc32)c(C)c1 (configuration not stated),-1.2
14,CN(C)C=Nc1ccc(Cl)c(Cl)c1,-1.85
15,Nc1ccc(SCc2nc3cccc4c3n2CCC4)cc1,0.35
16,CC1=CN2C(c3cccc([N+](=O)[O-])c3)=NON(c3ccc(C)cn3)C2C=C1 (configuration not stated),0.85
17,CCOC(=O)Cc1cc(=O)c2cc(C)ccc2[nH]1,0.8
18,S=c1[nH]c2ccccc2n2cccc12,1.1
19,CSC1=NC=C(C#N)C2=NC(c3ccc(Cl)cc3)NN12 (configuration not stated),2.45
20,Cc1ccc(S(=O)(=O)CCOC(=O)CNC(=O)OCc2ccccc2)cc1,-0.1
21,Cn1c(=O)c2[nH]c(N3CCCCC3)nc2n(C)c1=O,2.15
22,O=c1nc(Oc2ccccc2)nc2ncccn12,1.9
23,NC(=O)c1nc2c([nH]c1=O)CCCC2,-0.85
24,COc1c(O)ccc2c1CN1CCc3cc4c(cc3C1C2)OCO4 (configuration not stated),-1.3

row,Compound,T2 sensor activation Q score
1,N#CC1C(=O)NC(=O)C(C#N)C12CCCC(C(F)(F)F)C2 (configuration not stated),0.45
2,N#Cc1c(N)nc(N)nc1Nc1ccc(Br)cc1,1.15
3,O=c1ccc(Cl)n[nH]1,1.45
4,O=S1(=O)CCN(Cc2ccccn2)CC1,0.85
5,N#CCCCCN1CCCC1,-0.65
6,Oc1c(N=Nc2nn[nH]n2)ccc2ccccc12,3.6
7,O=C(Nc1cccc(-c2nc3ccccc3[nH]2)c1)c1ccc(C(=O)Nc2cccc(-c3nc4ccccc4[nH]3)c2)cc1,3
8,Cc1cc(/C=C2\SC(=S)NC2=O)cc(C)c1O,0.35
9,c1ccc(NN(Cc2ccncc2)c2ccccc2)cc1,0.95
10,CCN1CCCC(Sc2nc3c([nH]2)c(=S)n(C)c(=O)n3C)C1 (configuration not stated),0.45
11,C/C(=N/O)[C@H]1CC[C@H]2[C@@H]3CC[C@@H]4C/C(=N\O)CC[C@]4(C)[C@H]3[C@@](C)(O)C[C@]12C,0.5
12,c1ccc(-c2nc3ccccc3s2)nc1,0.6
13,N#CC(c1ccccc1)C(C/C(=N\O)c1ccccc1)c1ccccc1 (configuration not stated),-0.8
14,Clc1ccc(Nc2nnc(-c3ccc4c(c3)OCO4)o2)cc1,-0.7
15,Cc1c(COC(=O)NC(C)C)c(COC(=O)NC(C)C)c2n1CS(=O)(=O)C2,-0.4
16,Oc1ccc(Cc2ccc(Cl)cc2)c(O)c1,1.3
17,COC(=O)C[C@](O)(CCCC(C)(C)O)C(=O)O[C@@H]1C(OC)=C[C@]23CCCN2CCc2cc4c(cc2[C@H]13)OCO4,4.5
18,O=C(c1ccccc1)c1ccc(-c2ccc(O)cc2)cc1,1.55
19,COc1cc(-c2ccc(Nc3ccccc3C(=O)O)c(OC)c2)ccc1Nc1ccccc1C(=O)O,-0.5
20,Nc1nnc(-c2cccnc2)s1,0.6
21,OC[C@@H]1CCC[C@H](n2cnc3c(=S)nc[nH]c32)O1,0.75
22,Cn1c(=O)c2c(nc(Cc3ccccc3)n2C)n(C)c1=O,1.35
23,Oc1ccc(-c2nc3ccccc3s2)c(O)c1,0.2
24,O=c1[nH]c(=S)c2ncn(-c3ccccc3)c2[nH]1,-1.3
